Data: publication PMC4081100, “A DNA-binding-site landscape and regulatory network analysis for NAC transcription factors in Arabidopsis thaliana”

Experiments:
Assay in all cases: universal protein binding microarray (PBM); transcription factors of Arabidopsis thaliana; high values mean tight binding
Settings in all cases: protein: recombinant; tags: GST; chain copies: 2; dsDNA, one strand shown
GST-ANAC092(1-176) = target: T1, GST-ANAC092(1-176) (Arabidopsis thaliana, UniProt Q9FKA0 1-176)
T1 sequence: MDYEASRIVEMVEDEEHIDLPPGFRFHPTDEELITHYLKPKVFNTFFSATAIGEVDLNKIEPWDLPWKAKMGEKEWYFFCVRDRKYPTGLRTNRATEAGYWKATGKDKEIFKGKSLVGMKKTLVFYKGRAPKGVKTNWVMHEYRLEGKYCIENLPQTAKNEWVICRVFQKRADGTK
Method in brief: (§1)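 Binding is expressed as the normalised enrichment score (E-score). Proteins carrying a GST tag, whether NAC-domain, full-length or DNA-binding-domain forms, were induced in cells, and zinc acetate was added for zinc-finger proteins. After purification on glutathione–Sepharose 4B and quantification by A280 or anti-GST western blot, each was applied in duplicate at 200 to 500 nM final to custom all-10-mer Agilent 4 × 180K arrays made double-stranded by primer extension. Gapped and ungapped 8-mers were scored.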

GST-NTL6(1-168) = GST-NTL6(1-168) (Arabidopsis thaliana, UniProt Q9SCK6 1-168)
Method in brief: as §1

GST-ANAC019 NAC domain = target: T2, GST-ANAC019 NAC domain (Arabidopsis thaliana, UniProt Q9C932 14-162)
T2 sequence: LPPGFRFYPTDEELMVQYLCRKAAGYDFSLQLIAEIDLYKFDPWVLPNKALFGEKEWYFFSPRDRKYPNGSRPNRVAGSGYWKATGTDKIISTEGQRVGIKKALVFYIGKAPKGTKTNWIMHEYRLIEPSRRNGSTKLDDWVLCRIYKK
Method in brief: as §1

GST-ANAC055(1-171) = target: T3, GST-ANAC055(1-171) (Arabidopsis thaliana, UniProt Q9LDY8 1-171)
T3 sequence: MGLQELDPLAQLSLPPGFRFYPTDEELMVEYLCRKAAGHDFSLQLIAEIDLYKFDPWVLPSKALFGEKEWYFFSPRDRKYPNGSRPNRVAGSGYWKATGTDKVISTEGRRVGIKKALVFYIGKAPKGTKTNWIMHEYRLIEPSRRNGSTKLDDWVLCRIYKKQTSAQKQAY
Method in brief: as §1

GST-ATAF1 NAC domain = target: T4, GST-ATAF1 NAC domain (Arabidopsis thaliana, UniProt Q39013 7-158)
T4 sequence: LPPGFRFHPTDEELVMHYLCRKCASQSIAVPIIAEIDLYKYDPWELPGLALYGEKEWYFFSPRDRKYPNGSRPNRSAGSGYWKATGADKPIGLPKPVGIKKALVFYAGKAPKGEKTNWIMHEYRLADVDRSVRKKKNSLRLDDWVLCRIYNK
Method in brief: as §1

[1] = target: T5, GST-ANAC092(1-285) full length (Arabidopsis thaliana, UniProt Q9FKA0 1-285)
T5 sequence: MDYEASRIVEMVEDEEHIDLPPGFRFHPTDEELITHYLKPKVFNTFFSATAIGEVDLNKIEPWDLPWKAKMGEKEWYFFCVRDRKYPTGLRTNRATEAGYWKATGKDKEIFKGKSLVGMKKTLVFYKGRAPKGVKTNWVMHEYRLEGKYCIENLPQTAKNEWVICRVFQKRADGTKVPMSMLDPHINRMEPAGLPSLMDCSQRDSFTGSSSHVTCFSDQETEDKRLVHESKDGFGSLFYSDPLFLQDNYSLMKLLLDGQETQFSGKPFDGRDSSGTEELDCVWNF
Method in brief: as §1

GST-NST2(1-184) = target: T6, GST-NST2(1-184) (Arabidopsis thaliana, UniProt Q9M274 1-184)
T6 sequence: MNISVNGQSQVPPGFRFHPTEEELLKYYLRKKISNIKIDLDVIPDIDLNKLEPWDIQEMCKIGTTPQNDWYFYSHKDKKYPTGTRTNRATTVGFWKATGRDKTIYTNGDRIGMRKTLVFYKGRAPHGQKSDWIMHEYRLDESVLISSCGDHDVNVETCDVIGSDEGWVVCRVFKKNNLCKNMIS
Method in brief: as §1

GST-NTL8 NAC domain = target: T7, GST-NTL8 NAC domain (Arabidopsis thaliana, UniProt Q9XIN7 14-156)
T7 sequence: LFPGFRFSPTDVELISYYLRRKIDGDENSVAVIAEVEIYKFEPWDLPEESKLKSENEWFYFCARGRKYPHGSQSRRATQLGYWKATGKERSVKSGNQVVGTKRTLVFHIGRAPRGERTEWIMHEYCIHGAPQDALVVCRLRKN
Method in brief: as §1

GST-SND1(1-203) = target: T8, GST-SND1(1-203) (Arabidopsis thaliana, UniProt Q9LPI7 1-203)
T8 sequence: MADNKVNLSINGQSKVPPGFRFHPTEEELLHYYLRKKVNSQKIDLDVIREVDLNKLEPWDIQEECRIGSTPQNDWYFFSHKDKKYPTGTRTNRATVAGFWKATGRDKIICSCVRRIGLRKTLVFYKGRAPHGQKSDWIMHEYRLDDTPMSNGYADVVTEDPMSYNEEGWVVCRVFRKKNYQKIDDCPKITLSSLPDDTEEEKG
Method in brief: as §1

GST-VND3 NAC domain = target: T9, GST-VND3 NAC domain (Arabidopsis thaliana, UniProt Q9FH59 12-162)
T9 sequence: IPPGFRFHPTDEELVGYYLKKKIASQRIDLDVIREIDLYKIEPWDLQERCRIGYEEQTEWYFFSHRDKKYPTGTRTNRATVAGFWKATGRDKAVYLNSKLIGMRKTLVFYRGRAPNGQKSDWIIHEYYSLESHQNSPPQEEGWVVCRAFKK
Method in brief: as §1

GST-VND7 NAC domain = target: T10, GST-VND7 NAC domain (Arabidopsis thaliana, UniProt Q9C8W9 9-158)
T10 sequence: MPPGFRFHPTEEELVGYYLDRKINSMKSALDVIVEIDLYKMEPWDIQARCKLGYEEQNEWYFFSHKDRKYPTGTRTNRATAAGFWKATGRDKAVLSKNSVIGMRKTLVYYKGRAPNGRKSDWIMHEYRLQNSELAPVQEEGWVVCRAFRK
Method in brief: as §1

GST-NAP(1-166) = target: T11, GST-NAP(1-166) (Arabidopsis thaliana, UniProt O49255 1-166)
T11 sequence: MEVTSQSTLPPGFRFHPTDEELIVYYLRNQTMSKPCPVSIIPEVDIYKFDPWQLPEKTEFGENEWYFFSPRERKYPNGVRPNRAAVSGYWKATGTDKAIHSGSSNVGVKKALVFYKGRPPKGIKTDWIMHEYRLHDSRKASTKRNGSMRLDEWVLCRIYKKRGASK
Method in brief: as §1

Sequence of GST-NTL6(1-168) (Q9SCK6 1-168): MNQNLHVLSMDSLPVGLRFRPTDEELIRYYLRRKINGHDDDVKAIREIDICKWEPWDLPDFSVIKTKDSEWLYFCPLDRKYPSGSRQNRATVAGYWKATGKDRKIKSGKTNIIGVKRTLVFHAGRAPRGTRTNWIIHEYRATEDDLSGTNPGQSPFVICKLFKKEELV

Sequence	binding signal (GST-ANAC092(1-176)) [E-score]	binding signal (GST-NTL6(1-168)) [E-score]	binding signal (GST-ANAC019 NAC domain) [E-score]	binding signal (GST-ANAC055(1-171)) [E-score]	binding signal (GST-ATAF1 NAC domain) [E-score]	binding signal [1] [E-score]	binding signal (GST-NST2(1-184)) [E-score]	binding signal (GST-NTL8 NAC domain) [E-score]	binding signal (GST-SND1(1-203)) [E-score]	binding signal (GST-VND3 NAC domain) [E-score]	binding signal (GST-VND7 NAC domain) [E-score]	binding signal (GST-NAP(1-166)) [E-score]
GAAGTAAA	0.214	0.409	0.0501	0.107	0.211	0.305	0.224	0.222	0.329	0.179	0.18	–
CTTGCTTA	0.251	0.416	0.0719	–	0.136	0.347	0.17	0.194	0.437	0.124	0.0501	–
GTAACTTA	0.271	0.375	–	0.185	0.233	0.357	0.306	0.229	0.43	0.195	0.141	0.133
AAGCAATC	0.384	0.324	0.21	0.0736	0.108	0.417	0.327	0.264	0.466	0.152	0.289	–
ATTGCTTG	0.355	0.228	0.19	0.115	–	0.408	0.296	0.143	0.406	0.223	0.218	–
GAAGGTAA	0.174	0.329	0.158	0.111	0.22	0.25	0.255	0.463	0.227	0.148	0.141	–
AAAGCAAC	0.268	0.0839	–	0.0548	–	0.373	0.277	0.0929	0.401	0.0501	0.145	–
